Compound activity (PubChem BioAssay)
HSF1 activator: HSF-1 activators, primary screen, NIH3T3-HGL cells, MG132 stress, luminescence, single point | NIH3T3-HGL HSF-1 luciferase reporter, 8 h; 100% = twice DMSO control signal | activation, % at 9 µM | hit rate 1.7% among 300,000;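 active = mean replicate activation of at least 50% with a set share of replicates each reaching 50%; inconclusive = only one of those two conditions met; inactive = mean below 50% and too few replicates reaching it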;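 note: 0% = median of the neutral control wells and 100% = twice that signal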
Wnt bcat act: Wnt/beta-catenin pathway activators, primary screen, cell-based, plate reader, single point; Wnt/beta-catenin reporter cell assay, activator; activation, % at 9.35 µM; hit rate 1.2% among 300,000; in the data active = activation above about 30%, passing the limit was not always enough; inconclusive = no clear call, values can overlap the other calls;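 note: 0% = neutral control wells and 100% = positive control wells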
esBAF inh: Bmi1 luciferase reporter increase in mESCs, primary screen, esBAF inhibitor project, mouse ES cells, Bmi1 luciferase knock-in, single point. 24 h; 100% = twice the neutral-well signal. reporter increase, % at 12.5 µM. hit rate 2% among 350,000. AID 602393, 2012; in the data active = activation above about 40%; inconclusive = no clear call, values can overlap the other calls;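 note: 0% = median of the plate's neutral control wells and 100% = double that signal; a rise in the Bmi1 reporter signal indicates esBAF inhibition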
MITF TRPM1 HTS: activators of MITF-driven TRPM1 promoter reporter, primary screen, cell-based, SK-MEL-5, luciferase, single point; SK-MEL-5 TRPM1-promoter luciferase, 24 h; % of positive control, neutral wells = 0; activation, % at 12.5 µM; hit rate 0.75% among 300,000;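 active = mean activation of at least 80% with every replicate also reaching 80%; inconclusive = mean reaches 80% but some replicate falls short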;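 note: 0% = neutral control wells and 100% = parthenolide positive control wells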
HSF1 inhib: HSF1 inhibitors in luciferase reporter cells, primary screen, cell-based, NIH3T3, luminescence; NIH3T3-HGL HSE-luciferase, MG132-induced, luminescence 8 h; active compounds read low; activity change, negative = inhibition, % at 7.5 µM (by protocol); hit rate 0.77% among 300,000;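 active = more than half of replicate wells show activity change below -50%, luminescence cut by over half; inconclusive = some wells, but at most half, below -50%; inactive = no replicate well below -50%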;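 note: luciferase reports HSF-1 transcriptional activity via heat shock element; 0% = median of DMSO wells and -100% = zero luminescence signal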
Numbers without * were called inactive; ? = inconclusive; / = no result given. Only some compounds are listed: those with a hit (about 3.8% of all), similar ones and a draw of the others.

SMILES	HSF1 activator	Wnt bcat act	esBAF inh	MITF TRPM1 HTS	HSF1 inhib
O=S(=O)(NCC[C@@H]1CC[C@@H](NS(=O)(=O)c2cccc(Cl)c2)[C@@H](CO)O1)c1cccc(F)c1	/	/	-1	/	/
O=C(O)CC(c1ccccc1)c1ccccc1	0	/	-1	5	-2
CC1CCCC(C)N1C(=O)c1cc(-c2ccc3c(c2)OCO3)on1 (configuration not stated)	-31	1	56*	95*	-6
Cc1ccc(S(=O)(=O)Nc2ccc3c(c2)C(=O)N([C@@H](C)CO)C[C@@H](C)[C@H](CN(C)C(=O)Nc2ccc4c(c2)OCO4)OCCCC[C@@H](C)O3)cc1	/	/	2	/	/
CC(C)NC(=O)N1[C@@H](CO)[C@@H]2c3ccccc3N(C(=O)Nc3cccc(Cl)c3)C[C@@H]21	/	/	3	/	/
CCC(=O)N1C[C@H](C)[C@H](OC)CN(C)C(=O)c2cc(NC(=O)COC)ccc2OC[C@H]1C	/	/	-6	/	/
O=C(/C=C/c1ccc(Cl)cc1Cl)N(Cc1ccccc1)C1CCS(=O)(=O)C1 (configuration not stated)	52*	/	/	-6	20
CSc1nnc2c(n1)[nH]c1c(C)cccc12	12	/	25	17	-3
CCOc1cc2c(C#N)c(N3CCNCC3)nc(N)c2c(N)n1	8	/	/	-3	-7
COc1ccc(CN(C)C[C@@H]2Oc3ccc(NC(=O)NC(C)C)cc3C(=O)N([C@H](C)CO)C[C@H]2C)cc1	/	/	-3	/	/
C/C(=N/OC(=O)C1CC1)c1cc(-c2ccc(Cl)cc2)no1	43	8	/	89*	33
O=C(Nc1nc(COc2ccccc2)cs1)C1CCC1	7	46*	64*	45	-6
Clc1ccc(-c2nnc(-c3ccc(Br)o3)o2)c(Cl)c1	60*	/	38	126*	43
Cc1nn(C)cc1NC(=O)C[C@@H]1CC[C@H]2[C@@H](COc3ccc(NC(=O)Nc4cccc(Cl)c4)cc3C(=O)N2C)O1	/	/	-1	/	/
Cc1ccnc(Nc2nc(-c3ccc(O)c(O)c3)cs2)c1	33	8	17	/	2
Cc1cc(C)n(-c2nnc(NC34CC5CC(CC(C5)C3)C4)nn2)n1	2	/	58*	138*	2
Cc1noc(C)c1S(=O)(=O)N(C)C[C@@H]1Oc2ccc(NS(=O)(=O)c3ccc(Cl)cc3)cc2C(=O)N([C@@H](C)CO)C[C@@H]1C	/	/	1	/	/
CO[C@@H]1CN(C)C(=O)c2cc(NC(=O)c3ccccc3F)ccc2OC[C@@H](C)NC[C@@H]1C	/	/	8	/	/
N#C/C(=C\c1ccc(N2CCOCC2)o1)C(=O)NCCc1ccccc1	1	-2	8	15	-1
O=C(COc1ccc(Br)cc1Cl)NC1CCCCC1	36	23	/	88*	32
CCCc1nc2ccc(NC(C)=O)cc2c(=O)n1Cc1ccc(Cl)cc1	60*	16	/	82*	37
Cn1c(CNc2ccc(F)cc2)nc2ccccc21	27	6	69*	/	31
O=C(C[C@@H]1CC[C@H](NC(=O)C2CCOCC2)[C@H](CO)O1)Nc1ccc(-c2ccccc2)cc1	/	/	7	/	/
Cc1noc(C)c1NC(=O)N(C)C[C@@H]1Oc2ccc(NS(C)(=O)=O)cc2C(=O)N([C@H](C)CO)C[C@H]1C	/	/	0	/	/
Cc1noc(C)c1NC(=O)Nc1ccc2c(c1)C(=O)N([C@H](C)CO)C[C@@H](C)[C@@H](CN(C)S(C)(=O)=O)O2	/	/	-5	/	/
SMILES	HSF1 activator	Wnt bcat act	esBAF inh	MITF TRPM1 HTS	HSF1 inhib
COc1ccc(C(=O)c2ccc(OC)cc2O)c(O)c1	18	24	50*	75	21
O=C(NN=C1C2CC3CC1CC(Cl)(C3)C2)c1ccccn1	18	/	48*	8	18
CCN1CCN(C(=O)C2CCN(C(=O)c3cc4sccc4n3CC)CC2)CC1	-76	-2	0	/	-70*
Cc1ccc2[nH]c(C(=O)N3CCCCC3)cc2c1	31	13	58*	44	5
Cc1sc(NC(=S)NC(=O)c2cccs2)nc1-c1ccc(C(C)C)cc1	22	/	-3	-4	0
COc1cccc(/C=N/Nc2ccccc2C(=O)O)c1O	24	35*	4	26	18
COCCNc1nc2cc(-c3ccc(C)cc3)sc2c(=O)n1C	/	-1	55*	/	/
Cc1cccc2c(C(=O)N3CCN(c4ccccn4)CC3)cc(-c3cccc(Br)c3)nc12	-84	-6	5	-25	-79*
CCCNC(=O)C[C@H]1CC[C@@H]2[C@H](COC[C@H](O)CN2C(=O)Nc2ccc3c(c2)OCO3)O1	/	/	40	/	/
CN(C)c1ccc(NC(=O)c2sc(SCC(=O)Nc3ccc(Br)cc3)nc2N)cc1	12	/	/	9	8
N=c1oc2ccccc2cc1C(=O)Nc1ccc(F)cc1	42	38*	-16	-12	20
CSc1ncc(C(=O)Nc2ccc(C(C)=O)cc2)c(C)n1	9	7	52*	57	2
O=C(Nc1ccc(N2CCOCC2)cc1)c1ccc(Br)o1	31	23	-70	/	-2
Cc1nc2cc3nc(C)sc3cc2s1	17	/	50*	?	18
CCOc1ccc(NC(=O)c2nn(C)cc2Br)cc1	50	/	34	53	21
Cc1ccc(NC(=O)c2ccc3c(c2)nnn3C)cc1	-1	39*	/	53	8
CCCC#Cc1ccc2c(c1)O[C@@H](CN(C)C(C)=O)[C@H](C)CN([C@@H](C)CO)S2(=O)=O	/	/	4	/	/
Cc1cccc(C)c1NC(=O)CN1C(=O)C2CC=CCC2C1=O (configuration not stated)	/	0	-5	1	/
COc1ccc(C(=O)NC(=S)NC(C)C)cc1Br	3	/	63*	49	6
O=C(CN1CCCCCC1)N/N=C/c1ccc(Cl)c(Cl)c1	4	/	/	-4	3
O=C(Nc1ccc2c(c1)OCCO2)c1cc2sccc2n1Cc1ccc(F)cc1	-2	5	28	22	-8
